Measurements reported in PubChem BioAssay (NCATS).
Records with an inconclusive call do not appear. Entries that show only a call come without a potency. Activity calls are given as the source filed them. Calls come from the whole dose curve; as a rule, active = well fitted inhibition curve with a large enough effect; inconclusive = small, poorly fitted or top-dose-only effect; inactive = no such curve, though single readings can be large or run the other way.

Key:
[1] = test system: Zika virus NS2B-NS3 protease (unlinked complex); experiment: Primary screen GU Rhodamine qHTS for Zika virus inhibitors: Unlinked NS2B-NS3 protease assay (AID 1347159); settings: Recombinant ZIKV NS2B-NS3 protease, Rhodamine110 substrate fluorescence; series mostly up to 107 µM; note: nearly all actives have a fitted effect of over 60% in size
Procedure, shortened: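 Percent inhibition came from the 15-min rise in Rhodamine110 fluorescence (1.5 microM substrate, ~15% conversion), normalized to no-inhibitor and no-enzyme wells and Hill-fitted. Unlinked protease, 25 nM, pH 8.0 Tris buffer; compounds up to 114 microM, 15-min preincubation.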

[2] = test system: Zika virus NS2B-NS3 protease (linked construct); experiment: Primary screen NINDS Rhodamine qHTS for Zika virus inhibitors (AID 1347160); settings: purified NS2B-NS3 protease, Rhodamine110 substrate fluorescence; series mostly up to 57.1 µM; note: nearly all actives have a fitted effect of over 55% in size
Procedure, shortened: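 Rhodamine110-peptide cleavage (1.5 µM substrate) by 25 nM linked NS2B-NS3 enzyme at pH 8.0 (Tris, Tween 20), after 15 min RT preincubation with compounds; 15-min fluorescence change normalized to controls and Hill-fitted.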

Row | SMILES | Potency [1] | Potency [2]
1 | CC(=O)OC1CC2(C)C(CCC(C)C23Cc2c(O)cc(CO)c(C=O)c2O3)C(C)(C)C1O (stereo not given) | inactive | inactive
2 | CC1(C)CCC2(C(=O)OC3OC(COC4OC(CO)C(O)C(O)C4O)C(O)C(O)C3O)CCC3(C)C(=CCC4C5(C)CCC(OC6OCC(O)C(O)C6O)C(C)(C)C5CCC43C)C2C1O (stereo not given) | inactive | inactive
3 | CCn1c(=O)n([C@H]2CCCN(c3nccc(-c4cc5ccccc5o4)n3)C2)c2ccccc21 | inactive | inactive
4 | O=c1cc(NCCCN[C@@H]2CCOc3c(Br)cc(Br)cc32)[nH]c2ccsc12 | inactive | inactive
5 | C=CCC1=C[C@]2(OC)[C@H](C)[C@@H](c3ccc4c(c3)OCO4)O[C@]2(OC)CC1=O | inactive | inactive
6 | C=C(C)C(=O)O[C@H]1[C@H]2C(=C)C(=O)O[C@@H]2C[C@@H](C)[C@@H]2O[C@@H]2C(=O)[C@](C)(O)[C@@H]1OC(=O)C(=C)C | inactive | inactive
7 | C=C1C(=O)O[C@@H]2C(OC(=O)/C(C)=C\C)/C(C)=C\C(=O)/C=C(\C)C[C@H](O)[C@@H]12 (stereo not given in full) | inactive | inactive
8 | CCc1cccc(CC)c1-n1c(C=C(C)C)c(C(=O)N2CCNCC2)cc(-c2nc(-c3ccc(C(F)(F)F)cc3)cs2)c1=O | inactive | inactive
9 | O=C(NC1(c2ccccc2)CC1)c1c(CN2CCC(N3CCCCC3)CC2)c(-c2cccc(C(F)(F)F)c2)nc2cc(Br)ccc12 | inactive | inactive
10 | O=C(NNc1nc2cc(F)ccc2n2cccc12)c1cnccn1 | inactive | inactive
11 | O=C(NCCN1CCC(n2c(=O)[nH]c3ccccc32)CC1)c1cc2cc(F)ccc2[nH]1 | inactive | inactive
12 | CCN(Cc1ccccc1)C(=O)Cn1c(=O)n(C)c2cnc(-c3ccccc3)nc21 | inactive | inactive
13 | COc1c2c(nc3occc13)C(CC=C(C)C)(OC)C(O)CC2 (stereo not given) | inactive | inactive
14 | COC1CC(=O)C23C(=O)NC(Cc4c[nH]c5ccccc45)C2C(C)C2(C)OC2C3/C=C/CC(C)CC1O (stereo not given) | inactive | inactive
15 | Fc1ccc2[nH]ccc2c1-c1nc(N2CCOCC2)c2sc(CN3CCN(CC4CC4)CC3)cc2n1 | inactive | inactive
16 | CC1(C)CCCC2(C)C1C(=O)C=C(C(=O)O)C2(O)C(=O)O (stereo not given) | inactive | inactive
17 | Cc1nc2ccc(-n3ncc(C(=O)c4cc5ccccc5[nH]4)c3N)cc2[nH]1 | inactive | inactive
18 | COC1CC(=O)C23C(=O)NC(CC(C)C)C2C(C)C(C)=CC3/C=C(\C)CCCC1O (stereo not given) | inactive | inactive
19 | COC1CCN(C(=O)c2cc(Cc3n[nH]c(=O)c4ccccc34)ccc2F)CC1 | inactive | inactive
20 | COc1ccc(NC(=O)c2ccc(-c3ccc(-c4nnc(C)o4)cc3C)cc2)cc1N1CCN(C)CC1 | inactive | inactive
21 | Cc1csc2c(N[C@@H](C)CN3CCN(S(=O)(=O)c4ccc(Cl)c(Cl)c4)CC3)ncnc12 | inactive | inactive
22 | CCCCC1CCC(c2nc(-c3ccncc3)no2)CC1 (stereo not given) | inactive | inactive
23 | COc1c(F)cccc1C(=O)N1C[C@@H](C)CC[C@H]1CNc1ccc(Br)cn1 | inactive | inactive
24 | COc1cc2c(cc1OC)CN(C(=O)/C=C/c1c(-c3ccccc3)n(C)c3ncccc13)CC2 | inactive | inactive
25 | N[C@@H]1c2cccnc2[C@H](OC(=O)N2CCC(n3c(=O)[nH]c4ncccc43)CC2)CC[C@H]1c1cccc(F)c1F | inactive | inactive
